In PubChem BioAssay AID1159580 (chemical genetic matrix, 2015):
The whole screen tested about 5,500 compounds, of which about 2,000 (36%) were called active. Inconclusive results (about 18%) are left out. Rule as the data show it: active = normalized growth mostly below about 0.91 (no sharp cut-off); inconclusive = no clear call, values can overlap the other calls; inactive = mostly above about 0.92. Some of the results follow.

Assay: chemical genetic growth profiling, strain panel (AID 1159580);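 also: tested at 20 µM; growth read once vehicle control cultures reached saturation at 30 °C; 1 = growth at the plate median or of vehicle wells; lower values mean less growth of the strain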
Details: growth OD
[1] = S. cerevisiae deletion strains, locus YAL013W, strain DEP1, active compounds read low
[2] = S. cerevisiae deletion strains, locus YBR229C, strain ROT2, active compounds read low
[3] = S. cerevisiae deletion strains, locus YDL101C, strain DUN1, active compounds read low
[4] = S. cerevisiae deletion strains, locus YDL134C, strain PPH21, active compounds read low
[5] = S. cerevisiae deletion strains, locus YDR150W, strain NUM1, active compounds read low
[6] = S. cerevisiae deletion strains, locus YEL061C, strain CIN8, active compounds read low
[7] = S. cerevisiae deletion strains, locus YGR078C, strain PAC10, active compounds read low
[8] = S. cerevisiae deletion strains, locus YHR030C, strain SLT2, active compounds read low
[9] = S. cerevisiae deletion strains, locus YHR087W, strain rtc3, active compounds read low
[10] = S. cerevisiae deletion strains, locus YJL187C, strain SWE1, active compounds read low
[11] = S. cerevisiae deletion strains, locus YJR043C, strain POL32, active compounds read low
[12] = S. cerevisiae deletion strains, locus YJR075W, strain HOC1, active compounds read low
[13] = S. cerevisiae deletion strains, locus YKL190W, strain CNB1, active compounds read low
[14] = S. cerevisiae deletion strains, locus YLR039C, strain RIC1, active compounds read low
[15] = S. cerevisiae deletion strains, locus YLR058C, strain SHM2 (second series), active compounds read low
[16] = S. cerevisiae deletion strains, locus YLR085C, strain ARP6, active compounds read low
[17] = S. cerevisiae deletion strains, locus YLR262C, strain YPT6, active compounds read low
[18] = S. cerevisiae deletion strains, locus YML094W, strain GIM5, active compounds read low
[19] = S. cerevisiae deletion strains, locus YMR219W, strain ESC1, active compounds read low
[20] = S. cerevisiae deletion strains, locus YMR263W, strain SAP30, active compounds read low
[21] = S. cerevisiae deletion strains, locus YNL153C, strain GIM3, active compounds read low
[22] = S. cerevisiae deletion strains, locus YNL298W, strain CLA4 (second series), active compounds read low
[23] = S. cerevisiae deletion strains, locus YNL322C, strain KRE1, active compounds read low
[24] = S. cerevisiae deletion strains, locus YNR030W, strain Alg12, active compounds read low
[25] = S. cerevisiae deletion strains, locus YOL006C, strain TOP1, active compounds read low
[26] = S. cerevisiae deletion strains, locus YPL055C, strain LGE1, active compounds read low
[27] = S. cerevisiae deletion strains, locus YPL241C, strain CIN2, active compounds read low
[28] = S. cerevisiae deletion strains, locus YPR135W, strain CTF4, active compounds read low
[29] = S. cerevisiae strains, strain wild type, active compounds read low
[30] = S. cerevisiae deletion strains, locus YGR229C, strain SMI1, active compounds read low
[31] = S. cerevisiae deletion strains, locus YMR307W, strain GAS1, active compounds read low

Measured: normalized growth

Cc1onc(-c2ccccc2Cl)c1C(=O)Nc1ccc(S(=O)(=O)Nc2nccs2)cc1
inactive: [1] 1.01 | [2] 1.01 | S. cerevisiae deletion strains, locus YCL061C, strain MRC1, active compounds read low 0.985 | [3] 0.977 | [4] 0.976 | [5] 0.972 | [6] 1.01 | [7] 1.01 | [8] 0.982 | [9] 0.968 | [10] 1 | [11] 0.966 | [12] 1 | [13] 0.989 | [14] 0.975 | [15] 0.982 | [16] 1.05 | [17] 0.97 | [18] 1.03 | [19] 0.999 | [20] 1 | [21] 0.98 | [22] 0.949 | [23] 0.995 | [24] 0.996 | [25] 0.926 | [26] 1.05 | [27] 1.01 | [28] 0.932 | [29] 0.968

Cc1onc(-c2ccccc2Cl)c1C(=O)Nc1ccc2c(c1)OCO2
inactive: [1] 0.993 | [2] 1.02 | [3] 1 | [4] 0.985 | [5] 0.935 | [6] 1.01 | [7] 1 | [30] 0.997 | [8] 1.08 | [9] 1.01 | [10] 1.01 | [11] 1.03 | [12] 1.01 | [14] 0.971 | [15] 1.02 | [16] 0.997 | [17] 0.99 | [18] 1.02 | [19] 1 | [20] 0.919 | [31] 1.01 | [21] 1 | [22] 1.04 | [23] 0.995 | [24] 1.03 | [26] 0.888 | [27] 1.01 | [28] 1.14

CCOP(=S)(OCC)SCCSCC
inactive: [1] 0.992 | S. cerevisiae deletion strains, locus YBR021W, strain FUR4, active compounds read low 1 | [2] 0.955 | S. cerevisiae deletion strains, locus YCL029C, strain bik1, active compounds read low 0.977 | S. cerevisiae deletion strains, locus YDL035C, strain GPR1, active compounds read low 0.964 | S. cerevisiae deletion strains, locus YDL074C, strain BRE1, active compounds read low 0.896 | [3] 0.977 | [4] 0.983 | S. cerevisiae deletion strains, locus YDL185W, strain tfp1, active compounds read low 0.956 | S. cerevisiae deletion strains, locus YDL192W, strain arf1, active compounds read low 0.981 | S. cerevisiae deletion strains, locus YDR101C, strain arx1, active compounds read low 0.991 | [5] 0.975 | S. cerevisiae deletion strains, locus YDR162C, strain NBP2, active compounds read low 0.967 | S. cerevisiae deletion strains, locus YDR318W, strain mcm21, active compounds read low 0.97 | S. cerevisiae deletion strains, locus YDR388W, active compounds read low 0.984 | S. cerevisiae deletion strains, locus YDR502C, strain sam2, active compounds read low 0.986 | [6] 0.983 | S. cerevisiae deletion strains, locus YER110C, active compounds read low 0.985 | S. cerevisiae deletion strains, locus YER155C, strain BEM2, active compounds read low 0.989 | S. cerevisiae deletion strains, locus YER167W, strain BCK2, active compounds read low 0.992 | S. cerevisiae deletion strains, locus YGL078C, strain dbp3, active compounds read low 0.996 | S. cerevisiae deletion strains, locus YGL086W, strain mad1, active compounds read low 0.991 | S. cerevisiae deletion strains, locus YGL248W, strain PDE1, active compounds read low 0.972 | [7] 0.965 | S. cerevisiae deletion strains, locus YGR135W, strain pre9, active compounds read low 0.982 | [30] 0.968 | S. cerevisiae deletion strains, locus YGR252W, strain gcn5, active compounds read low 0.992 | [8] 0.992 | S. cerevisiae deletion strains, locus YHR079C, strain IRE1 (second series), active compounds read low 0.997 | S. cerevisiae deletion strains, locus YHR094C, strain hxt1, active compounds read low 0.991 | S. cerevisiae deletion strains, locus YHR129C, strain ARP1, active compounds read low 0.976 | S. cerevisiae deletion strains, locus YHR200W, strain rpn10, active compounds read low 0.994 | S. cerevisiae deletion strains, locus YIL066C, strain RNR3, active compounds read low 0.977 | S. cerevisiae deletion strains, locus YIL073C, strain SPO22, active compounds read low 0.982 | S. cerevisiae deletion strains, locus YIL125W, strain kgd1, active compounds read low 0.975 | S. cerevisiae deletion strains, locus YIR030C, strain dcg1, active compounds read low 0.996 | S. cerevisiae deletion strains, locus YJL095W, strain BCK1, active compounds read low 0.97 | S. cerevisiae deletion strains, locus YJL134W, strain LCB3, active compounds read low 0.98 | S. cerevisiae deletion strains, locus YJL168C, strain set2, active compounds read low 0.992 | S. cerevisiae deletion strains, locus YJL187C, strain SWE1 (second series), active compounds read low 0.979 | [11] 0.991 | [12] 0.961 | S. cerevisiae deletion strains, locus YKL009W, strain mrt4, active compounds read low 0.944 | S. cerevisiae deletion strains, locus YKL068W, active compounds read low 0.977 | S. cerevisiae deletion strains, locus YKL085W, strain MDH1 (second series), active compounds read low 0.979 | S. cerevisiae deletion strains, locus YKL085W, strain MDH1, active compounds read low 0.979 | [13] 0.964 | S. cerevisiae deletion strains, locus YKR001C, strain vps1, active compounds read low 0.976 | [14] 0.937 | S. cerevisiae deletion strains, locus YLR058C, strain SHM2, active compounds read low 0.972 | S. cerevisiae deletion strains, locus YLR102C, strain apc9, active compounds read low 0.988 | [17] 0.878 | S. cerevisiae deletion strains, locus YLR268W, strain sec22, active compounds read low 0.975 | S. cerevisiae deletion strains, locus YLR330W, strain CHS5, active compounds read low 0.974 | S. cerevisiae deletion strains, locus YLR342W, strain FKS1 (second series), active compounds read low 1.03 | S. cerevisiae deletion strains, locus YLR371W, strain rom2, active compounds read low 0.999 | S. cerevisiae deletion strains, locus YLR418C, strain cdc73, active compounds read low 0.947 | S. cerevisiae deletion strains, locus YML016C, strain PPZ1, active compounds read low 0.982 | S. cerevisiae deletion strains, locus YML032C, strain rad52, active compounds read low 0.99 | S. cerevisiae deletion strains, locus YML124C, strain tub3, active compounds read low 0.995 | S. cerevisiae deletion strains, locus YMR078C, strain ctf18, active compounds read low 0.978 | S. cerevisiae deletion strains, locus YMR223W, strain ubp8, active compounds read low 0.992 | [20] 0.975 | [31] 1.04 | S. cerevisiae deletion strains, locus YNL067W, strain RPL9B, active compounds read low 0.972 | S. cerevisiae deletion strains, locus YNL128W, strain TEP1, active compounds read low 0.945 | [21] 0.978 | S. cerevisiae deletion strains, locus YNL233W, strain BNI4, active compounds read low 0.99 | S. cerevisiae deletion strains, locus YNL250W, strain rad50, active compounds read low 0.979 | S. cerevisiae deletion strains, locus YNL271C, strain bni1, active compounds read low 0.994 | S. cerevisiae deletion strains, locus YNL298W, strain CLA4, active compounds read low 0.982 | S. cerevisiae deletion strains, locus YNL307C, strain MCK1, active compounds read low 0.993 | [23] 0.976 | S. cerevisiae deletion strains, locus YNR052C, strain pop2, active compounds read low 0.998 | [25] 0.846 | S. cerevisiae deletion strains, locus YOL012C, strain htz1 0.792 | S. cerevisiae deletion strains, locus YOL147C, strain pex11, active compounds read low 0.991 | S. cerevisiae deletion strains, locus YOR061W, strain CKA2, active compounds read low 0.96 | S. cerevisiae deletion strains, locus YOR069W, strain VPS5, active compounds read low 0.997 | S. cerevisiae deletion strains, locus YOR136W, strain idh2, active compounds read low 0.995 | S. cerevisiae deletion strains, locus YOR144C, strain elg1, active compounds read low 0.99 | S. cerevisiae deletion strains, locus YOR184W, strain ser1, active compounds read low 0.956 | S. cerevisiae deletion strains, locus YOR316C, strain cot1, active compounds read low 0.973 | [26] 0.949 | [27] 0.976 | S. cerevisiae deletion strains, locus YPR119W, strain clb2, active compounds read low 0.99 | S. cerevisiae deletion strains, locus YPR141C, strain kar3, active compounds read low 0.968 | S. cerevisiae deletion strains, locus YPR163C, strain tif3, active compounds read low 0.999 | S. cerevisiae deletion strains, locus YPR167C, strain met16, active compounds read low 0.988 | S. cerevisiae deletion strains, strain wtn01, active compounds read low 0.995 | [29] 0.979
